# Experimental data as given in PubChem BioAssay (NCI).
# This is part of a sample that, as a whole, favours compounds with a hit. Of some 79,000 tested, about 15% had one in any assay. Unmarked numbers belong to inactive results. The source made the active and inactive calls. Rule as the data show it: active = growth inhibition above about 70%; inactive = the rest.
# Assay: NCI Yeast Anticancer Drug Screen. Data for the sgs1 mgt1 strain (AID 161);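 also: 0% = growth of cultures given vehicle only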
# Conditions: S. cerevisiae sgs1 mgt1 strain, at 50.0 µM (retest, dose inferred, filed as 5.0), hits give high values
# Summary of the method: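 Inhibition of yeast growth, normalised to vehicle-treated controls, is reported for a strain bearing genetic alterations in DNA damage repair.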
row,SMILES,growth inhibition
1,CCC[CH2][Sn]([CH2]CCC)([CH2]CCC)[O]C(=O)C(OC(C)=O)c1ccccc1 (stereo not drawn),99% (active)
2,CC(C)(C)S(=O)(=O)O.[Ag],100% (active)
3,COc1ccc2c(c1)C(OC)C1c3c(cc4c(c3-2)OCO4)CCN1C (stereo not drawn),28%
4,CC1=CC(=O)C=CC1(C)C(Cl)(Cl)Cl (stereo not drawn),-6%
5,C=C1C(=O)C2=CC1CCC(=O)C1(C)CCC(OC(C)=O)C(C)(C)C1CC2O (stereo not drawn),46%
6,CCOc1ccc(C(CN2CCOCC2)C(C)=O)cc1OC (stereo not drawn),30%
7,COc1cc(/C=C2\SC(=S)N(/C=C/c3nc4ccccc4[nH]c3=O)C2=O)cc(OC)c1OC,24%
8,O=[N+]([O-])c1ccc(C2N(Cc3ccc(Cl)cc3)CCN2Cc2ccc(Cl)cc2)cc1,100% (active)
9,O=[N+]([O-])/C(=C/c1ccccc1)c1ccccc1,97% (active)
10,c1ccc(-c2cc3cc4ccccc4cn3c2)cc1,97% (active)
11,O=[N+]([O-])c1ccc2nc3ccccc3[n+]([O-])c2c1,100% (active)
12,O=C(CBr)C(Br)C(Br)c1ccccc1 (stereo not drawn),98% (active)
13,Nc1cccc2c1-c1ccccc1C2=O,47%
